This note sets out measurements from PubChem BioAssay (NCI).

Common to all, as to test: NCI-60 one-dose screen, 48 h (100 = growth as untreated, 0 = no growth, -100 = all killed)
One assay deals with HCT-15 colon. As to conditions: 10 µM unless noted.
The subject of another assay is HT29 colon. Particulars: 10 µM unless noted.
A further assay concerns SNB-75 CNS. As to conditions: 10 µM unless noted.
A further assay deals with SNB-19 CNS. Particulars: 10 µM unless noted.
A further assay has as its system U251 CNS. As to conditions: 10 µM unless noted.
The test system of the next assay is PC-3 prostate. Particulars: 10 µM unless noted.
For another assay, the system named is SK-MEL-5 melanoma. As to conditions: 10 µM unless noted.
For a further assay, the system named is UACC-62 melanoma. Particulars: 10 µM unless noted.
For another assay, the system named is LOX IMVI melanoma. As to conditions: 10 µM.
In another assay the test system is SK-MEL-28 melanoma. Particulars: 10 µM unless noted.
For another assay, the system named is SK-MEL-2 melanoma. As to conditions: 10 µM unless noted.
The test system of the next assay is SN12C renal. As to conditions: 10 µM unless noted.
In the next assay the test system is UO-31 renal. Particulars: 10 µM unless noted.
In a further assay the test system is TK-10 renal. As to conditions: 10 µM unless noted.
The subject of another assay is ACHN renal. As to conditions: 10 µM unless noted.
A further assay concerns CAKI-1 renal. As to conditions: 10 µM unless noted.
A further assay concerns A498 renal. Particulars: 10 µM unless noted.
For another assay, the system named is CCRF-CEM leukemia. Particulars: 10 µM unless noted.
Another assay deals with MOLT-4 leukemia. Particulars: 10 µM unless noted.
In another assay the test system is EKVX NSCLC. Particulars: 10 µM unless noted.

Each structure is given as a SMILES string. About 83,000 compounds went through this panel and 20% of them were active in at least one assay; those are over-represented in the sample as a whole.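 Single-dose data. Exposure time 48 hours. Values below 10 considered active.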 Values without a mark were called inactive. Active and inactive are the calls of the source.

For `CC(=O)c1cccc(O)c1`, the growth with HCT-15 colon is 101%; in the assay with HT29 colon it was 92.1%; with SNB-75 CNS, 91.4%; in the assay with SNB-19 CNS, 108%; in the assay on U251 CNS, 97.2%; with PC-3 prostate it was 106%. The growth in the assay with SK-MEL-5 melanoma was 100%; in the assay on UACC-62 melanoma, 109%; with LOX IMVI melanoma, 94.6%; in the assay with SK-MEL-28 melanoma it was 109%; with SK-MEL-2 melanoma, 103%; with SN12C renal it was 107%. Besides, the growth in the assay with UO-31 renal is 90.5%; with TK-10 renal it was 90%; in the assay on ACHN renal it was 103%; with CAKI-1 renal it was 97.9%; in the assay with A498 renal, 38.3%; with CCRF-CEM leukemia, 106%. For the same molecule, the growth in the assay on MOLT-4 leukemia was 95.9%.

As for `N#Cc1ccc2nc[nH]c2c1`, the growth was 106% with HCT-15 colon; 112% in the assay on HT29 colon; 95.5% in the assay on SNB-75 CNS; 111% in the assay with SNB-19 CNS; 101% in the assay on U251 CNS; 105% in the assay on PC-3 prostate. For the same molecule, the growth in the assay on SK-MEL-5 melanoma is 102%; in the assay with UACC-62 melanoma it was 105%; with LOX IMVI melanoma, 101%; in the assay on SK-MEL-28 melanoma it was 108%; with SK-MEL-2 melanoma, 102%; in the assay with EKVX NSCLC, 104%. Further, the growth is 91.4% with UO-31 renal; 108% with TK-10 renal; -68.5% (active) in the assay with ACHN renal; 95% in the assay with CAKI-1 renal; 98.7% in the assay on A498 renal; 115% with CCRF-CEM leukemia. Further, the growth in the assay on MOLT-4 leukemia is 109%.

On to `N#C/C(=C\c1ccc2c(c1)OCO2)c1ccccc1`, for which the growth was 49.4% with HCT-15 colon; 35.5% with HT29 colon; 76.2% in the assay on SNB-75 CNS; 86.4% with SNB-19 CNS; 55% in the assay with U251 CNS; 84.8% with PC-3 prostate. For the same molecule, the growth was 54.6% in the assay with SK-MEL-5 melanoma; 69.7% in the assay on UACC-62 melanoma; 78.3% in the assay on LOX IMVI melanoma; 87.7% in the assay on SK-MEL-28 melanoma; 76.5% in the assay on SK-MEL-2 melanoma; 80.9% in the assay with EKVX NSCLC. In addition, the growth was 76.7% in the assay on UO-31 renal; 93.6% in the assay on ACHN renal; 58.9% with CAKI-1 renal; 62.7% with A498 renal; 75.3% in the assay on CCRF-CEM leukemia; 57.8% in the assay with MOLT-4 leukemia.

With `Cn1c(=O)c2[nH]c(CCCCC(=O)O)nc2n(C)c1=O`, the growth with HCT-15 colon was 107%; in the assay on HT29 colon, 110%; with SNB-75 CNS, 95.3%; in the assay on SNB-19 CNS, 114%; with U251 CNS, 106%; in the assay with PC-3 prostate it was 92.4%. Further, the growth in the assay with SK-MEL-5 melanoma is 108%; in the assay with UACC-62 melanoma, 102%; in the assay on LOX IMVI melanoma, 99.4%; in the assay with SK-MEL-28 melanoma it was 118%; in the assay with SK-MEL-2 melanoma, 111%; in the assay on EKVX NSCLC, 131%. Besides, the growth in the assay with UO-31 renal is 105%; in the assay with TK-10 renal, 98.4%; in the assay with ACHN renal, 103%; in the assay on CAKI-1 renal, 106%; with A498 renal it was 113%; with CCRF-CEM leukemia it was 75.6%. Also, the growth in the assay with MOLT-4 leukemia was 102%.

As to `O=C(O)CC1=CCCCC1`, the growth in the assay with HCT-15 colon was 98.1%; in the assay on HT29 colon, 105%; in the assay on SNB-75 CNS, 89.6%; with SNB-19 CNS, 97.2%; with U251 CNS, 105%; in the assay with PC-3 prostate, 96%. The growth was 101% in the assay with SK-MEL-5 melanoma; 98% in the assay on UACC-62 melanoma; 94.5% in the assay on LOX IMVI melanoma; 95.5% in the assay with SK-MEL-28 melanoma; 119% in the assay on SK-MEL-2 melanoma; 97.5% in the assay on EKVX NSCLC. The growth is 89.1% in the assay on UO-31 renal; 108% with TK-10 renal; 91.1% with ACHN renal; 97.7% in the assay with CAKI-1 renal; 74.8% in the assay with A498 renal; 96.9% in the assay on CCRF-CEM leukemia. Moreover, in the assay with MOLT-4 leukemia, the growth was 97.5%.

For the molecule `COC1C(=O)CCC2(CO2)C1(O)C1(C)OC1CCC(C)C` (centres undefined), the growth is 56.4% in the assay on HCT-15 colon; 60.3% in the assay with HT29 colon; 77.5% in the assay with SNB-75 CNS; 51.5% in the assay with SNB-19 CNS; 42.3% in the assay on U251 CNS; 74.6% in the assay on PC-3 prostate. Further, the growth with SK-MEL-5 melanoma is 64.6%; with UACC-62 melanoma, 70.4%; in the assay with LOX IMVI melanoma, 50.3%; in the assay on SK-MEL-2 melanoma it was 78.7%; in the assay with EKVX NSCLC, 76.2%; in the assay on SN12C renal it was 74.9%. Moreover, the growth in the assay with UO-31 renal was 48.7%; in the assay on TK-10 renal, 119%; with ACHN renal it was 72.1%; in the assay with CAKI-1 renal, 71.4%; with A498 renal, 113%; with CCRF-CEM leukemia, 70.4%. Moreover, in the assay on MOLT-4 leukemia, the growth was 94%.

Take `Cc1onc(-c2c(F)cccc2Cl)c1-c1ncc(-c2ccc(Br)cc2)o1`: the growth in the assay with HCT-15 colon is 17.7%; in the assay with HT29 colon, 24.9%; in the assay with SNB-75 CNS, 65.8%; in the assay on SNB-19 CNS, 42.9%; in the assay with U251 CNS, 39.6%; with PC-3 prostate, 41%. For the same molecule, the growth in the assay on SK-MEL-5 melanoma is 10.8%; with UACC-62 melanoma, 34%; in the assay with SK-MEL-28 melanoma, 50.3%; with SK-MEL-2 melanoma, 74.8%; in the assay on EKVX NSCLC it was 46%; in the assay on SN12C renal, 34%. In addition, the growth was -0.651% (active) with UO-31 renal; 46.8% with TK-10 renal; 32.8% in the assay on ACHN renal; 33.1% with CAKI-1 renal; 86.4% with A498 renal; 39.5% in the assay with CCRF-CEM leukemia. For the same molecule, the growth in the assay on MOLT-4 leukemia is 16.9%.

As to `C=C(c1ccc(N(C)C)cc1)c1ccc(N(C)C)cc1`, the growth in the assay with HCT-15 colon was 6.8% (active); in the assay on HT29 colon it was -31.6% (active); in the assay with SNB-75 CNS, -14.5% (active); with SNB-19 CNS it was 20.6%; with U251 CNS, 3.57% (active); in the assay with PC-3 prostate it was 25.7%. For the same molecule, the growth in the assay with SK-MEL-5 melanoma is -0.97% (active); in the assay on UACC-62 melanoma it was -8.67% (active); in the assay with SK-MEL-28 melanoma it was 31.5%; with SK-MEL-2 melanoma, -8.02% (active); in the assay with EKVX NSCLC, 6.55% (active); in the assay on SN12C renal, 1.84% (active). Besides, the growth in the assay on UO-31 renal is 28.8%; in the assay on ACHN renal, 36.1%; in the assay with CAKI-1 renal, 22.2%; in the assay on A498 renal, 78.8%; in the assay on CCRF-CEM leukemia it was -14.1% (active); with MOLT-4 leukemia, 5.78% (active).

As for `Nc1c(O)c(S(=O)(=O)O)c(O)c2c1C(=O)c1ccccc1C2=O`, the growth in the assay with HCT-15 colon is 15.9%; in the assay on HT29 colon, 14%; with SNB-75 CNS, 24.7%; with SNB-19 CNS, 26.2%; with U251 CNS, 20.2%; in the assay with PC-3 prostate, 23.8%. Moreover, the growth was 5.72% (active) with SK-MEL-5 melanoma; 34.6% in the assay on UACC-62 melanoma; 42.5% in the assay with SK-MEL-28 melanoma; 6.13% (active) in the assay on SK-MEL-2 melanoma; 33.8% with EKVX NSCLC; 28.1% in the assay on SN12C renal. Moreover, the growth is 12.2% in the assay with UO-31 renal; 21.7% with TK-10 renal; 4.01% (active) with ACHN renal; 13.5% with CAKI-1 renal; 5.41% (active) in the assay with A498 renal; 28% in the assay with CCRF-CEM leukemia. Besides, the growth with MOLT-4 leukemia is 5.87% (active).
